Consider 14 compounds from PubChem BioAssay (NCI).

This is part of a sample that, as a whole, favours compounds with a hit. Of some 83,000 tested, about 20% had one in any assay.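 Cell lines were cultured in 96-well plates, exposed to a single compound concentration, and assessed for percent growth 48 hours later.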 Active and inactive are the calls of the source. Rule for the calls: active = growth percent below 10; inactive = the rest.

In this assay the test system is MDA-MB-468 breast. Briefly: NCI-60 one-dose screen, 48 h (100 = growth as untreated, 0 = no growth, -100 = all killed). Particulars: 10 µM unless noted.
On to `O=C1/C(=C\c2coc3ccccc3c2=O)c2ccccc2N1c1c(Cl)cccc1Cl`, for which the growth was 44.9% (inactive).

`O=c1oc2cc(OS(=O)(=O)c3ccccc3)c(Cl)cc2c2c1CCCCCC2`: the growth was 62.2% (inactive). To `C[C@]12CCc3c(ccc4cc(O)ccc34)[C@@H]1C[C@H](O)[C@@H]2O` belongs 100% (inactive). To `Cn1c(=O)c(S(=O)(=O)c2ccccc2)cc2ccc3c(cnn3-c3ccc(Cl)cc3)c21` belongs 72.3% (inactive); to `C=C(C)[C@@H]1CC[C@]2(C(=O)N3CCN(C)CC3)CC[C@]3(C)[C@H](CC[C@@H]4[C@@](C)(CCC(=O)O)[C@H](C(=C)C)CC[C@]43C)[C@@H]12`, 90.1% (inactive); to `O=C(C[n+]1ccccc1)c1ccc2ccccc2c1`, 88.1% (inactive).

Consider `Cc1c(O)cc(-c2cnc(Nc3ccccc3)s2)c(O)c1C`, for which the growth was 57.4% (inactive). To `CC(C)CCSc1nc(Nc2ccccc2)c(C#N)c(-c2ccccc2)n1` belongs 43.4% (inactive); to `O=S(=O)(Nc1ccc(F)c(Cl)c1)c1ccc(-c2cnc(C3CC3)o2)cc1`, -23.9% (active). To `CC(C)CC(NC(=O)CN(Cc1ccccc1)S(C)(=O)=O)C(=O)O` (centres undefined) belongs 99.6% (inactive); to `C/C(O)=C(\C=N\C(N)=S)C(=O)Nc1ccccc1`, 92.8% (inactive). To `CCOC(=O)C1CCN(S(=O)(=O)/N=C2/NC(=O)NC2=C(Cl)Cl)CC1` belongs -22.2% (active). Regarding `Nc1nc(-c2cnccn2)nn1-c1nc2ccccc2s1`, the growth was 102% (inactive). In the case of `CC(C)c1ccc(C(C)C(=O)N(CC2=C(C(C)c3ccccn3)c3ccccc3C2)C(C)C)cc1` (centres undefined) it was 24.9% (inactive).
